Measured values as given in PubChem BioAssay (NCI).
Values joined by “and” are separate entries in the source; they are usually repeats but may differ in a detail not shown here. Equal entries are not always repeated. The panel holds about 79,000 compounds, 15% with a hit somewhere; the sample as a whole holds those more often. Active and inactive are the calls of the source. No stated cut-off is given here; in the data, active means growth inhibition above about 70%; inactive means the rest.

Columns and labels:
[1] = NCI Yeast Anticancer Drug Screen. Data for the rad50 strain (AID 155);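 further: 0% = growth of vehicle-only cultures of the same strain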; details: S. cerevisiae rad50 strain growth inhibition, stronger effect = higher value; at 50.0 µM unless noted
Procedure, shortened: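 A DNA repair-deficient yeast mutant serves as the test organism; compound-induced growth inhibition is calculated against vehicle-treated cells.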

[2] = NCI Yeast Anticancer Drug Screen. Data for the mec2-1 strain (AID 157); details: S. cerevisiae mec2-1 strain, stronger effect = higher value; at 50.0 µM unless noted
Procedure, shortened: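 Yeast mec2-1 mutant treated with compound. Readout: growth inhibition vs vehicle controls.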

[3] = NCI Yeast Anticancer Drug Screen. Data for the sgs1 mgt1 strain (AID 161);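 further: 0% = growth of cultures given vehicle only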; details: S. cerevisiae sgs1 mgt1 strain, stronger effect = higher value; at 50.0 µM unless noted
Procedure, shortened: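 Test agents were incubated with a DNA-repair-mutant yeast strain. Growth was then read and compared against vehicle-treated controls.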

[4] = NCI Yeast Anticancer Drug Screen. Data for the cln2 rad14 strain (AID 165);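 further: 0% = growth equal to vehicle treated cultures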; details: S. cerevisiae cln2 rad14 strain, stronger effect = higher value; at 50.0 µM unless noted
Procedure, shortened: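 cln2 rad14 yeast strain; compound exposure; growth inhibition read vs vehicle controls.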

[5] = NCI Yeast Anticancer Drug Screen. Data for the bub3 strain (AID 167); details: S. cerevisiae bub3 mutant strain, stronger effect = higher value; at 50.0 µM unless noted
Procedure, shortened: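 Inhibition values come from growth of compound-treated mutant yeast normalised to vehicle-treated controls.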

[6] = NCI Yeast Anticancer Drug Screen. Data for the mlh1 rad18 strain (AID 175); details: S. cerevisiae mlh1 rad18 strain growth inhibition, stronger effect = higher value; at 50.0 µM unless noted
Procedure, shortened: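 Yeast w/ defined DNA-repair lesions; compound exposure; growth vs vehicle controls → % inhibition.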

Measured: growth inhibition

Cc1cc2nc3c4ccccc4scc-3c2cc1C
active: [1] 99% | [2] 99.3% | [3] 99.3% | [4] 99% | [5] 99.1% | [6] 98%

NCc1cc(Br)ccc1O
inactive: [1] 24.4% | [2] 3.3% | [3] 23.5% | [4] -66.2% | [5] -11% | [6] 20.6%

CCN(CC)c1ccc2cc(-c3csc(-c4ccc(N(C)C)cc4)n3)c(=O)oc2c1
inactive: [1] 26.5% | [2] 12.7% | [3] -5.25% | [4] 16.9% | [5] -13.1% | [6] -20.3%

CC(C)(O)C(=O)O
inactive: [1] -6% and -19% | [2] 6.1% and -1.45% | [3] -8.2% and -10.8% | [4] 2.05% and -32.8% | [5] 7.25% and -3.95% | [6] 6.6% and -4.6%
